# Results: the antibiotic and cytotoxicity screens of Wong et al. (2023)
# In all, about 39,000 compounds went through this assay and about 1,500 (3.8%) were called active. The list comes from a sample in which actives are over-represented; it also holds similar structures and randomly drawn compounds.
# Test system: HSkMC (human skeletal muscle cells)
# Experiment: cytotoxicity call (relative viability < 0.9)
# Conditions: 10 µM
row,Compound,cytotoxicity call
1,C[C@@H]1CN([C@@H](C)CO)C(=O)c2cc(NS(=O)(=O)c3ccc(Cl)cc3)ccc2O[C@@H](C)CCCCO[C@@H]1CN(C)C(=O)Nc1ccc(C(F)(F)F)cc1,inactive
2,Cc1ccc(S(=O)(=O)Nc2ccc3c(c2)C(=O)N([C@@H](C)CO)C[C@@H](C)[C@@H](CN(C)C(=O)c2ccccc2)OCCCC[C@H](C)O3)cc1,inactive
3,C[C@@H]1CCCCO[C@H](CN(C)CC2CC2)[C@H](C)CN([C@H](C)CO)C(=O)c2cc(NC(=O)Nc3ccc(C(F)(F)F)cc3)ccc2O1,active
4,C[C@@H]1CN([C@H](C)CO)C(=O)c2cccc(NC(=O)C3CCOCC3)c2O[C@@H]1CN(C)C(=O)NC1CCCCC1,inactive
5,C[C@H](O)C#Cc1cnc2c(c1)C(=O)N([C@@H](C)CO)C[C@@H](C)[C@@H](CN(C)C(=O)Nc1ccc(C(F)(F)F)cc1)O2,inactive
6,COc1ccc(NC(=O)Nc2ccc3c(c2)C(=O)N([C@H](C)CO)C[C@H](C)[C@@H](CN(C)S(=O)(=O)c2c(C)noc2C)OCCCC[C@@H](C)O3)cc1,inactive
7,Cc1ccccc1S(=O)(=O)N1C[C@H](O)COC[C@@H]2O[C@@H](CC(=O)NCc3ccccc3Cl)CC[C@H]21,inactive
8,C[C@H](CO)N1C[C@H](C)[C@H](CN(C)S(=O)(=O)c2ccc(Cl)cc2)Oc2ccc(NC(=O)Nc3ccc(C(F)(F)F)cc3)cc2C1=O,active
9,CN1C(=O)c2cc(NS(C)(=O)=O)ccc2OC[C@H]2O[C@@H](CC(=O)N3CCOCC3)CC[C@@H]21,inactive
10,C[C@H]1CN([C@@H](C)CO)S(=O)(=O)c2ccc(C#Cc3ccccc3F)cc2O[C@@H]1CN(C)C(=O)c1ccc2c(c1)OCO2,inactive
11,Cc1noc(C)c1NC(=O)Nc1ccc2c(c1)C(=O)N([C@H](C)CO)C[C@@H](C)[C@H](CN(C)CC1CC1)OCCCC[C@@H](C)O2,inactive
12,C[C@@H]1CCCCO[C@@H](CN(C)Cc2ccncc2)[C@H](C)CN([C@@H](C)CO)C(=O)c2cc(NS(C)(=O)=O)ccc2O1,inactive
13,C[C@@H]1CCCCO[C@H](CN(C)C(=O)Nc2ccccc2)[C@@H](C)CN([C@@H](C)CO)C(=O)c2cc(NC(=O)Cc3ccccc3)ccc2O1,inactive
14,C[C@@H]1CN([C@H](C)CO)C(=O)Cc2cc(NC(=O)Nc3ccc(F)cc3)ccc2O[C@@H]1CN(C)Cc1ccc(-c2ccccc2)cc1,inactive
15,C[C@@H]1CN([C@H](C)CO)C(=O)c2cccc(NC(=O)Nc3ccc(C(F)(F)F)cc3)c2O[C@@H]1CN(C)C(=O)Nc1ccccc1,active
16,COc1ccc(CN(C)C[C@H]2Oc3ccc(NC(=O)Nc4ccc(C(F)(F)F)cc4)cc3CC(=O)N([C@@H](C)CO)C[C@H]2C)cc1,active
17,COc1ccc([C@H]2CC=CC[C@H](C)Oc3ccccc3C(=O)N(C)[C@@H](Cc3ccccc3)C(=O)N2)c(OC)c1,inactive
18,C[C@@H]1CCCCO[C@@H](CN(C)C(=O)Nc2ccc(C(F)(F)F)cc2)[C@H](C)CN([C@H](C)CO)C(=O)c2cc(NS(=O)(=O)c3ccc(Cl)cc3)ccc2O1,active
19,C[C@H]1CCCCO[C@@H](CN(C)Cc2ccccc2)[C@@H](C)CN([C@@H](C)CO)C(=O)c2cc(NC(=O)c3ccncc3)ccc2O1,inactive
20,C[C@@H]1CN([C@H](C)CO)C(=O)c2cccc(NC(=O)Nc3ccc(C(F)(F)F)cc3)c2O[C@H]1CN(C)C(=O)Nc1cccc2ccccc12,inactive
21,C[C@H](CO)N1C[C@H](C)[C@H](CN(C)C(=O)Nc2ccc(C(F)(F)F)cc2)Oc2ccc(NC(=O)Nc3ccccc3)cc2C1=O,active
22,C[C@H]1CN([C@@H](C)CO)C(=O)Cc2cc(NC(=O)Cc3cn(C)c4ccccc34)ccc2O[C@H]1CN(C)Cc1ccc(Oc2ccccc2)cc1,active
23,COc1ccc(C#Cc2cnc3c(c2)C(=O)N([C@H](C)CO)C[C@@H](C)[C@@H](CN(C)C(=O)CC2CC2)O3)cc1,inactive
24,Cc1ccc(S(=O)(=O)N[C@@H]2CC[C@H](CC(=O)NCc3ccc(Cl)c(Cl)c3)O[C@H]2CO)cc1,inactive
25,C[C@@H]1CN([C@H](C)CO)C(=O)c2cc(NC(=O)Nc3ccc(C(F)(F)F)cc3)ccc2O[C@@H](C)CCCCO[C@H]1CN(C)C(=O)Nc1ccc(F)cc1,inactive

row,Compound,cytotoxicity call
1,C[C@H](CO)N1C[C@H](C)[C@H](CN(C)C(=O)Nc2ccc(C(F)(F)F)cc2)OCCCC[C@H](C)Oc2ccc(NC(=O)Nc3ccc(C(F)(F)F)cc3)cc2C1=O,active
2,C[C@@H]1CN([C@H](C)CO)C(=O)c2cc(NC(=O)Nc3ccc(C(F)(F)F)cc3)ccc2O[C@@H](C)CCCCO[C@@H]1CN(C)Cc1ccncc1,active
3,COCC#Cc1cnc2c(c1)C(=O)N([C@@H](C)CO)C[C@@H](C)[C@H](CN(C)C(C)=O)O2,inactive
4,C=CCNC(=O)[C@H]1[C@@H]2C(=O)O[C@@H](c3ccccc3)[C@@H](c3ccccc3)N2[C@@H](c2ccc(O)cc2)[C@]12C(=O)Nc1ccc(C#Cc3ccc(OC)cc3)cc12,inactive
5,C[C@@H]1CN([C@@H](C)CO)C(=O)c2cc(NC(=O)Cc3ccccc3)ccc2O[C@@H]1CN(C)Cc1ccc(Oc2ccccc2)cc1,active
6,C[C@@H]1CN([C@H](C)CO)C(=O)c2cc(NC(=O)Cn3cnnn3)ccc2O[C@@H]1CN(C)Cc1ccc(C(F)(F)F)cc1,inactive
7,CC(C)Cc1ccc([C@@H](C)C(=O)Nc2ccc(Cl)cc2)cc1,inactive
8,C[C@@H]1CCCCO[C@H](CN(C)S(=O)(=O)c2ccccc2)[C@H](C)CN([C@@H](C)CO)C(=O)c2cc(NC(=O)Nc3ccc(F)cc3)ccc2O1,inactive
9,Clc1ccc(C(Cn2ccnc2)OCc2ccsc2Cl)c(Cl)c1 (stereo not drawn),inactive
10,C[C@H](CO)N1C[C@H](C)[C@@H](CN(C)Cc2ccc(C(F)(F)F)cc2)Oc2ccc(NC(=O)Nc3ccccc3)cc2CC1=O,inactive
11,Cc1ccc(S(=O)(=O)Nc2ccc3c(c2)CC(=O)N([C@@H](C)CO)C[C@@H](C)[C@H](CN(C)C(=O)NC(C)C)O3)cc1,inactive
12,C[C@H](CO)N1C[C@H](C)[C@H](CN(C)C(=O)NC2CCCCC2)OCc2ccccc2-c2c(n(C)c3ccccc23)C1=O,inactive
13,Cc1noc(C)c1NC(=O)Nc1ccc2c(c1)C(=O)N([C@@H](C)CO)C[C@H](C)[C@@H](CN(C)Cc1ccc(Cl)c(Cl)c1)OCCCC[C@@H](C)O2,inactive
14,C[C@@H]1CN([C@H](C)CO)C(=O)c2cc(NC(=O)C3CCCCC3)ccc2O[C@H]1CN(C)Cc1ccc(Cl)c(Cl)c1,inactive
15,C[C@H](CO)N1C[C@H](C)[C@H](CN(C)Cc2ccc(-c3ccccc3)cc2)Oc2ccc(NS(=O)(=O)c3ccc(Cl)cc3)cc2CC1=O,inactive
16,C[C@@H]1CN([C@H](C)CO)C(=O)Cc2cc(NC(=O)Nc3ccc(C(F)(F)F)cc3)ccc2O[C@@H]1CN(C)Cc1ccc(-c2ccccc2)cc1,active
17,C[C@@H]1CN([C@H](C)CO)C(=O)c2cc(NC(=O)Nc3ccccc3)ccc2O[C@@H](C)CCCCO[C@H]1CN(C)Cc1ccc(C(F)(F)F)cc1,active
18,C[C@H]1CN([C@@H](C)CO)C(=O)Cc2cc(NC(=O)Nc3ccc4c(c3)OCO4)ccc2O[C@@H]1CN(C)C(=O)Nc1cccc2ccccc12,inactive
19,Cc1ccc(S(=O)(=O)N(C)C[C@H]2Oc3ccc(NS(C)(=O)=O)cc3CC(=O)N([C@@H](C)CO)C[C@@H]2C)cc1,inactive
20,O=C(C[C@@H]1C[C@@H]2c3cc(NC(=O)Nc4ccc(C(F)(F)F)cc4)ccc3O[C@@H]2[C@H](CO)O1)NCc1cc(F)ccc1F,inactive
21,COC(=O)CCn1ccc(=O)[nH]c1=O,inactive
22,COc1ccccc1CNC(=O)C[C@@H]1C[C@@H]2c3cc(NC(=O)Nc4ccc(C(F)(F)F)cc4)ccc3O[C@@H]2[C@@H](CO)O1,inactive
23,Cc1noc(C)c1NC(=O)N(C)C[C@@H]1Oc2ccc(NC(=O)C3CC3)cc2C(=O)N([C@H](C)CO)C[C@H]1C,inactive
24,C[C@@H]1CN([C@@H](C)CO)C(=O)c2cccc(NC(=O)Nc3ccc(C(F)(F)F)cc3)c2O[C@@H]1CN(C)C(=O)Nc1ccc(C(F)(F)F)cc1,active
25,CO[C@@H]1CN(C)C(=O)c2cc(NC(=O)Nc3ccccc3F)ccc2OC[C@@H](C)N(Cc2ccccc2C(=O)O)C[C@@H]1C,inactive

row,Compound,cytotoxicity call
1,COc1oc(C(=O)NC2CCCCC2)c(-c2ccc(Cl)cc2)c1S(=O)(=O)c1ccccc1Cl,inactive
2,CC[C@H](C)C[C@H](C)CCCCCCCCC(=O)N[C@H]1C[C@@H](O)[C@@H](NCCN)NC(=O)[C@@H]2[C@@H](O)CCN2C(=O)[C@H]([C@H](O)CCN)NC(=O)[C@H]([C@H](O)[C@@H](O)c2ccc(O)cc2)NC(=O)[C@@H]2C[C@@H](O)CN2C(=O)[C@H]([C@@H](C)O)NC1=O,inactive
3,COc1ccc(S(=O)(=O)N2CC(NC(=O)Cn3ccc(=O)n(C)c3=O)C2)cc1,inactive
4,COc1ccc(S(=O)(=O)Nc2ccc3c(c2)CC(=O)N([C@@H](C)CO)C[C@@H](C)[C@H](CN(C)Cc2ccc(Oc4ccccc4)cc2)O3)cc1,inactive
5,CC(C)NC(=O)Nc1ccc2c(c1)CC(=O)N([C@@H](C)CO)C[C@@H](C)[C@@H](CN(C)C(=O)NC1CCCCC1)O2,inactive
6,COc1ccc(CN(C)C[C@@H]2OCCCC[C@@H](C)Oc3ccc(NC(=O)Nc4cccc5ccccc45)cc3C(=O)N([C@@H](C)CO)C[C@@H]2C)cc1,inactive
7,CCCCCCCCCCCCCCCCOP(=O)([O-])OCC[N+](C)(C)C,inactive
8,Oc1ccc(F)c2ccccc12,inactive
9,C[C@@H]1CCCCO[C@@H](CN(C)C(=O)Nc2cccc3ccccc23)[C@@H](C)CN([C@H](C)CO)C(=O)c2cc(NS(=O)(=O)c3cn(C)cn3)ccc2O1,inactive
10,COc1ccc(S(=O)(=O)Nc2ccc3c(c2)C(=O)N([C@H](C)CO)C[C@@H](C)[C@H](CN(C)Cc2ccc(Cl)c(Cl)c2)OCCCC[C@@H](C)O3)cc1,inactive
11,C[C@@H]1CN([C@H](C)CO)C(=O)c2cc(NC(=O)Nc3ccc(C(F)(F)F)cc3)ccc2O[C@H]1CN(C)Cc1ccc2c(c1)OCO2,inactive
12,COc1ccc(CN(C)C[C@H]2OCCCC[C@@H](C)Oc3ccc(NS(=O)(=O)c4ccc(OC)cc4)cc3C(=O)N([C@H](C)CO)C[C@H]2C)cc1,inactive
13,C[C@@H]1CCCCO[C@@H](CN(C)Cc2ccc(C(F)(F)F)cc2)[C@H](C)CN([C@@H](C)CO)C(=O)c2cc(N(C)C)ccc2O1,inactive
14,COC(=O)C1=C(C)NC(C)=C(C(=O)OC(C)(C)CN(C)CCC(c2ccccc2)c2ccccc2)[C@@H]1c1cccc([N+](=O)[O-])c1,active
15,CC[C@@H](C)SSc1ncc[nH]1,active
16,C[C@@H]1CN([C@@H](C)CO)S(=O)(=O)c2ccc(-c3cncnc3)cc2O[C@H]1CN(C)C(=O)Cc1ccncc1,inactive
17,C[C@H](CO)N1C[C@H](C)[C@H](CN(C)Cc2ccc(-c3ccccc3)cc2)Oc2ccc(NC(=O)Nc3ccc4c(c3)OCO4)cc2CC1=O,inactive
18,C[C@@H]1CN([C@@H](C)CO)C(=O)c2cccc(NC(=O)Nc3ccc(F)cc3)c2O[C@H]1CN(C)CC1CCCCC1,inactive
19,C[C@@H]1CCCCO[C@@H](CN(C)S(=O)(=O)c2ccc(F)cc2)[C@@H](C)CN([C@@H](C)CO)C(=O)c2cc(NC(=O)Nc3ccc(F)cc3)ccc2O1,inactive
20,COc1ccc(NC(=O)Nc2ccc3c(c2)C(=O)N([C@@H](C)CO)C[C@@H](C)[C@@H](CN(C)C(=O)Nc2ccc4c(c2)OCO4)OCCCC[C@@H](C)O3)cc1,inactive
21,CN1CCN(C(=O)C[C@H]2C[C@@H]3c4cc(NS(=O)(=O)c5ccc(F)cc5)ccc4O[C@@H]3[C@@H](CO)O2)CC1,inactive
22,CC(C)(ON=C(C(=O)NC1C(=O)N2C(C(=O)[O-])=C(C[n+]3ccccc3)CSC12)c1csc(N)n1)C(=O)O (stereo not drawn),inactive
23,C[C@@H]1CCCCO[C@H](CN(C)Cc2ccccc2)[C@@H](C)CN([C@H](C)CO)C(=O)c2cc(NC(=O)Nc3cccc4ccccc34)ccc2O1,inactive
